15-hLO inh: qHTS Assay for Inhibitors of 15-hLO (15-human lipoxygenase); Polyunsaturated fatty acid lipoxygenase ALOX15 (Homo sapiens), P16050; AID 887, 2007; purified 15hLO-1, xylenol orange hydroperoxide absorbance; 74,000 compounds, 1.4% hits; Potency, µM (doses to about 57.1 µM), without a hit: at the top dose activity change, negative = inhibition, most hits filed as inhibitors; further: nearly all actives have a fitted effect of over 55% in size
Target sequence (P16050 whole entry, looked up): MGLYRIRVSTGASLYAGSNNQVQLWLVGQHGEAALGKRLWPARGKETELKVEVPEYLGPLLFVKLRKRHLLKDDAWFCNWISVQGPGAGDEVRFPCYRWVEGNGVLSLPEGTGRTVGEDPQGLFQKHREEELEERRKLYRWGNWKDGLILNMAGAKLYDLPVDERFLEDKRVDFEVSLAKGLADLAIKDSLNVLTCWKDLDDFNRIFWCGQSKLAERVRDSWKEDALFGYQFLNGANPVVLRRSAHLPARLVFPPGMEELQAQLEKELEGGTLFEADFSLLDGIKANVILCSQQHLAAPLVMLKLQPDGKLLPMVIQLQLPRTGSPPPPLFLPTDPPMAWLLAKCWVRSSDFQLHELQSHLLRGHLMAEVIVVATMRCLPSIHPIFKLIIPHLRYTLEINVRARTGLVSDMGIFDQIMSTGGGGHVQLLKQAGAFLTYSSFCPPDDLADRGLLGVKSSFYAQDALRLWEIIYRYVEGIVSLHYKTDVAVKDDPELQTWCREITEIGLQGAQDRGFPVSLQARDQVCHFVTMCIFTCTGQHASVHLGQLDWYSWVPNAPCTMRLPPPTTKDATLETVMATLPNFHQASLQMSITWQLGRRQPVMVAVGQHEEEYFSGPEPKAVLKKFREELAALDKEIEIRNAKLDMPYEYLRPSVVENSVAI
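40 nM 15hLO-1 + cpd, 15 min RT; start w/ 50 uM AA (final), 6 min RT; stop/detect w/ 200 uM XO + 300 uM Fe(II) in 50 mM H2SO4, 30 min; A573/A405. Buffer 25 mM Hepes pH 7.5, 0.01% Triton X-100. No-enzyme wells as negative control.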
HSD17B inhib: qHTS Assay for Inhibitors of HSD17B4, hydroxysteroid (17-beta) dehydrogenase 4. Potency, µM (titrated, usually from 57.1 µM), without a hit: at the highest dose activity change, negative = inhibition, hits mostly inhibitors. 75,000 compounds, 7.6% hits. recombinant HSD17B10, NADH fluorescence kinetic. 3-hydroxyacyl-CoA dehydrogenase type-2 (Homo sapiens), Q99714;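 further: the protocol describes HADH2 (HSD17B10) and not the HSD17B4 of the title; nearly all actives have a fitted effect of over 70% in size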
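His-tagged E. coli-expressed HADH2 at 20 nM in 100 mM Tris-HCl pH 9.0 with 0.01 % Tween-20, preincubated 15 min with compound at room temperature. Reaction with 1 mM NAD+ and 90 uM beta-hydroxybutyryl coenzyme A; NADH fluorescence (360/450 nm) read kinetically over 4 min, last minus first point.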
FLuc inh: qHTS Assay for Inhibitors of Firefly Luciferase | Potency, µM (highest dose often 57.1 µM), inactives show top-dose activity change, negative = inhibition, hits mostly inhibitors | AID 411, 2009 | Luciferin 4-monooxygenase (Photinus pyralis), P08659 | purified firefly luciferase, luminescence, 8 min | 72,000 compounds, 2.2% hits; further: nearly all actives have a fitted effect of over 40% in size
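Luminescence read-out after 8 min at room temperature; enzyme reaction used luciferin plus 10 uM ATP (linear range) in imidazole buffer pH 7.2 with KCl, MgCl2, Tween 20 and BSA. Each sample was run as a titration.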
ERK AVP block: qHTS Assay for Inhibitors of the ERK Signaling Pathway using a Homogeneous Screening Assay; HEK293-V1b, vasopressin-stimulated pERK AlphaScreen; 72,000 compounds, 0.99% hits; Potency, µM (highest dose often 57.5 µM), inactives show top-dose activity, negative = inhibition, most hits filed as inhibitors; further: nearly all actives have a fitted effect of over 55% in size
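Phosphorylated ERK1/2 detected via AlphaScreen bead proximity in lysates of V1b-expressing HEK293 cells given 25 nM vasopressin for 5 min after 30 min compound exposure (37 °C). AC50 from Hill equation; basal DMSO 0%, vasopressin 100%.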
Bst PK mod: Pyruvate Kinase. purified pyruvate kinase, luminescence ATP production; ribose 5-phosphate activator present at AC10. Potency, µM. 51,000 compounds, 1.2% hits. AID 361, 2006; in the data active means potency below about 11 µM; inconclusive means mostly about 12 µM to 25 µM;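 the screen sought inhibitors and activators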;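 further: scaled between full activation by ribose 5 phosphate and full inhibition by luteolin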
HADH2 inhib: qHTS Assay for Inhibitors of HADH2 (Hydroxyacyl-Coenzyme A Dehydrogenase, Type II); 3-hydroxyacyl-CoA dehydrogenase type-2 (Homo sapiens), Q99714; recombinant HADH2, NADH fluorescence, beta-hydroxybutyryl-CoA; Potency, µM (top dose mostly 57.1 µM), inactives show top-dose activity change, negative = inhibition, actives largely listed as inhibitors; 73,000 compounds, 3.4% hits; AID 886, 2007; further: nearly all actives have a fitted effect of over 60% in size
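Read-out: 360 nm excitation, 450 nm emission, kinetic over 4 min. Conditions: His-tagged human HADH2 20 nM, pH 9.0 Tris with Tween-20, 1 mM NAD+, 90 uM beta-hydroxybutyryl-CoA.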
An asterisk follows results filed as active; i = inactive; ? = inconclusive; / = no result given; [ ] = remark or other dose. Shown are actives, neighbours in structure and some others; about 11% of the full set was active somewhere. Unless noted, the call rests on the fitted dose curve; in most records, active means well fitted curve in the direction sought with a large enough effect; inconclusive means small, poorly fitted or top-dose-only effect, or another doubt; inactive means no such curve, though single readings can be large; an effect the other way counts as inactive or inconclusive. Unless noted, on the % scale 0 is the no-effect control and ±100 the full control effect; potency means the concentration at half of the fitted maximal effect.

SMILES	15-hLO inh	HSD17B inhib	FLuc inh	ERK AVP block	Bst PK mod	HADH2 inhib
Cc1c(C(=O)O)sc(=S)n1-c1ccccc1	/	/	3%[25.5 µM]	/	>26	/
CC(C)COC(=O)c1nnsc1NC(=O)Nc1ccccc1	3%	-13%	2%	-3%	>57	13µM*
O=C(/C=C/c1ccc(O)c(O)c1)OC1C[C@](O)(C(=O)O)C[C@@H](O)[C@H]1O (stereo not given in full)	-17%	?	/	-24%	/	7.9µM*
CC1=CC(c2ccccc2)n2nc(NS(=O)(=O)c3ccc(C)cc3)nc2N1 (stereo not given)	-7%	32µM*	/	/	/	25µM*
COc1ccc(OC2C=CC(c3ccccc3)OC2CO)c(C(C)=O)c1 (stereo not given)	6%[11.4 µM]	6%[11.4 µM]	/	31%[11.5 µM]	/	2%[11.4 µM]
C[C@H](O)[C@@H]1C(=O)N2C(C(=O)O)=C(SCCN=CN)C[C@@H]12	-3%[25.6 µM]	-1%[25.6 µM]	5%[25.5 µM]	8%[25.7 µM]	/	-1%[25.6 µM]
CCN(CC)CCn1c(-c2ccccc2)nc2c(NCCOC)nc(C)nc21	-8%	25µM*	/	-25%	/	?
CCOC(=O)c1ccccc1NC1c2ccccc2C(=O)N1C1CCN(C(=O)OCC)CC1 (stereo not given)	0%	32µM*	2%	-9%	/	5%
O=C(Nc1cccc(-c2cn3cccnc3n2)c1)c1ccco1	4%	32µM*	-16%	12%	/	i
CCOC(=O)c1cc(C#N)c(N)nc1C	5%	32µM*	0%	-29%	>57	16%
CC(C)C(C)C	2%	2%	/	-12%	/	?
c1ccc2sc(SN3CCOCC3)nc2c1	2µM*	?	0%	7%	>57	?
COc1ccc2c3c(cccc13)NN=C2C	13µM*	?	-21%	5%	/	11%
Nc1nc2ncc(CNc3ccc(C(=O)NC(CCC(=O)O)C(=O)O)cc3)nc2c(=O)[nH]1 (stereo not given)	-5%	-1%	/	12%	/	/
COc1ccc(-c2nc(CSCC(=O)NCc3ccc4c(c3)OCO4)c(C)o2)cc1OC	2%	-11%	1%	32µM*	/	5%
NC(=O)C1(N2CCCCC2)CCN(c2nc(-c3ccccc3)cs2)CC1	-7%	4%	-3%	13%	>57	0%
Cc1c(Cl)c(S(N)(=O)=O)cc2c1=NC=NS=2(=O)O	-9%[11.4 µM]	3%[11.4 µM]	-1%[11.4 µM]	4%[11.5 µM]	/	-3%[11.4 µM]
CN1CCN(c2ncc3nc(-c4cccc(C#N)c4)c(=O)n(C[C@H]4CCCO4)c3n2)CC1	-6%	25µM*	1%[11.4 µM]	3%	/	36%
CCOC(=O)c1sc(NC(=O)c2ccco2)nc1C	7%	-14%	-7%	0%	/	-11%
O=C(O)CCCC[C@H]1CCSS1	8%	-14%	-2%	-2%	/	?
COc1ccc(C2CC(C(F)(F)F)n3nc(C(=O)Nc4ccc5c(c4)OCO5)cc3N2)cc1 (stereo not given)	-13%	-5%	-4%	0%	/	1%
COC(=O)C/C=C\[C@@H](C)[C@@H](/C=N\O[C@@H](C)c1cc(-c2c(C)cc(C)cc2C)no1)OC	-4%[11.4 µM]	-3%[11.4 µM]	1%[11.4 µM]	10%[11.5 µM]	/	1%[11.4 µM]
Cc1ccc(C(=O)COC(=O)c2cnccn2)cc1	-29%	10%	?	4%	/	3%
Fc1ccc(Nc2nc(-c3cccnc3)nc3ccccc23)cc1	-6%	?	3%[2.29 µM]	?	/	?
COc1ccccc1CNC(=O)c1ccc(CNc2c(N3CCCC3)c(=O)c2=O)cc1	-1%	2%	1%	6%	/	-10%
SMILES	15-hLO inh	HSD17B inhib	FLuc inh	ERK AVP block	Bst PK mod	HADH2 inhib
CC(C)(C)N1C(=O)Cc2c1nc(N)c1c(N)nc(N3CCCCC3CO)c(C#N)c21 (stereo not given)	20µM*	32µM*	-7%	-15%	/	?
NCCSCc1ccccc1Cl	-1%[11.4 µM]	-10%[11.4 µM]	0%[11.4 µM]	9%[11.5 µM]	/	-16%[11.4 µM]
CC(C)=NOCc1ccc(-c2cc(-c3ccccc3)no2)cc1	6%[11.4 µM]	-1%[11.4 µM]	0%[11.4 µM]	22%[11.5 µM]	/	0%[11.4 µM]
O=C(C1CCCCC1)N1CCCC(c2nc3c(nnn3Cc3ccccc3)c(=O)[nH]2)C1 (stereo not given)	16µM*	0%	1%	0%	>57	16%
OCc1cn(-c2ccccc2)nc1-c1ccc2c(c1)OCCO2	-2%	25µM*	-19%	25µM*	/	-21%
CCOc1ccc(N(Cc2cc3cc(OC)ccc3[nH]c2=O)C(=O)C2CCCO2)cc1 (stereo not given)	-6%	32µM*	-1%	-27%	>57	-4%
CCCCCCC#CC1C=CC(OC(=O)OCC)C(COC(=O)OCC)O1 (stereo not given)	-6%[11.4 µM]	-8%[11.4 µM]	/	0%[11.5 µM]	/	-11%[11.4 µM]
COc1ccccc1CNc1ccnc(-c2cccc(C#N)c2)n1	-3%	-8%	4%[2.29 µM]	32µM*	/	6%
NCCC1([N+](=O)[O-])CCNCC1	24%[11.4 µM]	1%[11.4 µM]	3%[11.4 µM]	5%[11.5 µM]	/	2%[11.4 µM]
COc1ccc(-c2cc(N)n(S(=O)(=O)c3c(F)c(F)c(F)c(F)c3F)n2)cc1OC	-15%	?	-3%	5µM*	i	?
Cc1ccccc1-c1noc(-c2cccs2)n1	3%	6%	-18%	54%	/	-2%
CN1CC=C2C(C#N)=C(N)C(C#N)(C#N)C(c3cccc(Cl)c3Cl)C2C1 (stereo not given)	?	25µM*	-3%	1%	>57	-12%
COc1ccc(-c2cc(C(=O)N3CCN(c4ccccn4)CC3)c3ccccc3n2)cc1	-15%	?	1.3µM*	10µM*	2.2*	-17%

High-throughput results as filed in PubChem.
